CFTR F508del cor: correctors of CFTR F508del function in bronchial epithelial cells; actives 0.36% (n = 350,000); activity (quench increase), % at 7.58 µM; CFBE cells, YFP halide quenching; stimulated with forskolin plus potentiator P3; % fluorescence drop versus neutral controls;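 active = mean added fluorescence quench of at least 8% versus neutral control, with both replicates also reaching 8%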;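 note: cells transiently co-express mutant CFTR-F508del with the halide-sensitive YFP; corrector assay measuring rescue of mutant channel to the surface after 24 h compound exposure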
ATG4B inhibitor: inhibitors of human ATG4B cysteine protease; ATG4B cleavage of LC3-PLA2, NBD-HPC fluorescence, 1 h; inhibition, % at 8.33 µM; Q9Y4P1; actives 0.51% (n = 340,000); AID 504462; in the data active = inhibition above about 40%
Target sequence (Q9Y4P1 whole entry, looked up): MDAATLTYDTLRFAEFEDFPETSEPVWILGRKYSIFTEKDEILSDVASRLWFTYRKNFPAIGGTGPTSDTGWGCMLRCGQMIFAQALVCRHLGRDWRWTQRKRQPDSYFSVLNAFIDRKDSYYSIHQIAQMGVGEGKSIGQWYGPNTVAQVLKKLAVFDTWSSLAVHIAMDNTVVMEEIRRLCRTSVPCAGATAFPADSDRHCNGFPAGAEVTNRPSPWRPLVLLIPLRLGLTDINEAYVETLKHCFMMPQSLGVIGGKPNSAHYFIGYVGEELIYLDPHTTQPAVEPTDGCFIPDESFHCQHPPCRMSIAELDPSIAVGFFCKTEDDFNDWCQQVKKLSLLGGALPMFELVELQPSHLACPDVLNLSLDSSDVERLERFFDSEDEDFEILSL
MPTP block: inhibitors of mitochondrial permeability transition pore | inhibition, % at 10 µM | actives 1.4% (n = 360,000) | isolated mouse mitochondria, Ca2+ swelling absorbance, 30 min;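 active = inhibition of 50% or more, scaled per plate between neutral and stimulator controls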;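 note: 0% = DMSO wells given calcium and 100% = 1 mM EGTA wells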
CendR NRP1 mod: modulators of CendR peptide binding to human neuropilin-1; O14786; FAM-RPARPAR peptide binding to NRP-1, fluorescence polarization; inhibition, % at 25 µM; actives 0.85% (n = 360,000); AID 602438;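 active = inhibition or corrected inhibition above about 18%, plus a signal ratio from 0.5 to 1.5, limit read from the data, passing the limit was not always enough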
SKN-1 inh: inhibitors of C. elegans SKN-1. C. elegans VP596 Pgst-4::GFP/RFP ratio, acrylamide-induced, 24 h. inhibition, % at 21.8 µM. actives 0.49% (n = 360,000). AID 624304;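 active = interference check ratio from 0.5 to 1.5 plus GFP to RFP signal ratio inhibition reaching or exceeding a fixed threshold, cut at about 30% in these data, passing the limit was not always enough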
* marks the source's active call; other numbers are inactive results; x = not tested or not shown; ! = not confirmed by another sample. Shown are actives, neighbours in structure and some others; about 2.7% of the full set was active somewhere.

SMILES	CFTR F508del cor	ATG4B inhibitor	MPTP block	CendR NRP1 mod	SKN-1 inh
C[C@@H]1CNCCN1c1ccc(N2CCS(=O)(=O)CC2)c(C#N)c1	-4.3	x	x	x	x
C[C@@H]1CN([C@H](C)CO)C(=O)c2cc(-c3cccnc3)cnc2O[C@@H]1CN(C)C(=O)Nc1ccc2c(c1)OCO2	0.4	x	x	x	x
COc1ccc(S(=O)(=O)N2CC[C@@H]3[C@H](CO)N(C)c4ccc(-c5ccc(F)cc5)cc4[C@@H]32)cc1	10.6*	x	x	x	x
COc1ccc(C2=CC3=C(Br)C(=O)C(C)(OC(=O)c4ccco4)C(=O)C3=CO2)cc1 (stereo not drawn)	x	82.3*	3.0	-75.5	11.2
CCOc1ccc(S(=O)(=O)N2CCN(C(=O)c3sccc3C)CC2)cc1	x	-2.8	0.6	27.4*	-8.5
N#Cc1c2ccc(OCC(=O)NCc3ccco3)cc2n2ccccc12	-2.0	2.0	-0.6	-10.2	0.9
Cc1ccc(C(=O)N(c2ccccn2)C(C)c2ccco2)cc1 (stereo not drawn)	x	-2.8	0.3	18.7	3.5
CN1C=CC2=C(C#N)C(N)C(C#N)(C#N)[C@H](c3ccccc3)[C@H]2C1 (stereo partly drawn)	x	-1.6	2.9	23.4*	-5.2
O=C(CSc1nc2ccc([N+](=O)[O-])cc2s1)c1ccc2ccccc2c1	1.7	-1.3	1.6	-3.7	14.9
CCOc1ccc(C(=O)COC(=O)c2nn(CC)c(=O)c3ccccc23)cc1	-3.1	-34.8	-1.4	18.9*	3.6
Oc1cc2c(cc1O)[C@H]1c3ccc(O)c(O)c3OC[C@@]1(O)C2	2.6	2.0	-0.8	16.9	37.3*
CC(C)C(N)c1csc(NC(=O)Nc2cccc(C(F)(F)F)c2)n1 (stereo not drawn)	-0.4	x	4.6	24.2*	3.0
C[C@H](CO)N1C[C@H](C)[C@H](CN(C)CC2CC2)Oc2ccc(NC(=O)C3CCCCC3)cc2C1=O	2.7	x	x	x	x
C[C@H]1CN([C@@H](C)CO)C(=O)Cc2cc(NC(=O)Nc3ccc(C(F)(F)F)cc3)ccc2O[C@H]1CN(C)S(=O)(=O)c1ccccc1	11.2*	x	x	x	x
COc1cc(C(=O)c2c(C)c(CCC#N)n3ccccc23)cc(OC)c1OC	-8.7	1.0	-0.4	21.3*	-2.0
COc1ccc(NC(C)C(=O)N/N=C/c2ccccc2OCc2ccc(Br)cc2)cc1 (stereo not drawn)	x	-16.2	-5.4	21.9*	18.8
O=C(Nc1ccccc1F)C1CCCC1	-0.8	-7.2	1.8	14.5	41.3*
Nc1c(C(=O)NCC2CCCO2)sc2nc3c(c(-c4ccco4)c12)CC/C3=C\c1ccco1 (stereo not drawn)	x	49.4*	8.9	-127.5	11.4
CN1CCN(C(=O)C[C@@H]2CC[C@H](NS(=O)(=O)c3cccc(F)c3)[C@H](CO)O2)CC1	0.4	x	x	x	x
COc1ccc(S(=O)(=O)Nc2ccc3c(c2)C(=O)N([C@H](C)CO)C[C@@H](C)[C@H](CN(C)Cc2ccncc2)OCCCC[C@@H](C)O3)cc1	-3.5	x	x	x	x
CC(=O)c1ccc2c(c1)C1C=CCC1C(C(=O)O)N2 (stereo not drawn)	-2.5	27.1	0.7	29.2	6.9
Cn1c(C(C#N)C(=O)c2sc3ccccc3c2Cl)nc2ccccc21 (stereo not drawn)	x	14.0	-0.8	-10.7	17.2
c1ccc(N=Nc2ccc(C3=NCCO3)cc2)cc1	-0.9	x	0.3	-8.1	53.0*
CCCN(CC(=O)Nc1ccccc1C)C(=O)C1CCCN(C(=O)c2ccc(Cl)cc2)C1 (stereo not drawn)	1.9	-8.9	-0.3	18.9*	-11.3
Nc1ccn(CC(=O)NCc2ccc3c(c2)OCO3)c(=O)n1	-1.1	4.5	-0.5	21.1*	-12.6
SMILES	CFTR F508del cor	ATG4B inhibitor	MPTP block	CendR NRP1 mod	SKN-1 inh
COc1ccc(-c2c(-c3ccccc3OC)oc3ccccc23)cn1	1.6	20.0	-0.4	26.8*	-2.1
CNc1c2cccc(C)c2nc2c(C(=O)NCCN(C)C)cccc12	19.4*	-17.3	-1.0	140.3	-7.6
COc1ccc(NC(=O)c2nc[nH]c2C(=O)N2CCC(C)CC2)cc1	-2.8	-5.9	0.9	24.9*	6.5
CCCC#Cc1ccc2c(c1)O[C@H](CN(C)C(=O)CN(C)C)[C@H](C)CN([C@H](C)CO)S2(=O)=O	-0.7	x	x	x	x
C[C@H](CO)N1C[C@H](C)[C@H](CN(C)C(=O)Nc2ccc(C(F)(F)F)cc2)OCCCC[C@H](C)Oc2ccc(NC(=O)c3ccncc3)cc2C1=O	-0.5	x	x	x	x
Cc1ccc(C2CC(=O)Oc3cc(O)ccc32)cc1 (stereo not drawn)	-1.7	0.2	-1.0	-28.3	35.3*
CCn1cc(C(=O)OCC(=O)c2ccccc2)c(=O)c2ccc(C)nc21	-0.3	7.3	-0.9	-7.0	-18.4
Brc1ccc(-c2nc(-c3ccncc3)no2)o1	x	-3.6	-1.4	2.7	49.4*
CN(C)c1ccc2c(c1)[C@@H]1C[C@@H](CC(=O)NCc3ccncc3)O[C@H](CO)[C@@H]1O2	0.8	x	x	x	x
CC(C)CC(=O)Nc1ccc(Nc2ccccc2)cc1	x	4.8	2.2	5.0	35.0*
Cc1ccc(S(=O)(=O)Nc2cccc3c2O[C@@H](CN(C)Cc2ccncc2)[C@H](C)CN([C@@H](C)CO)C3=O)cc1	1.3	x	x	x	x
CCOC(=O)C[C@H]1c2ccc(C(F)(F)F)cc2S(=O)(=O)N1C1CCCC1	-2.6	0.4	0.2	7.9	-17.6
O=C(/C=C\Nc1ccc(Br)cc1)c1cccnc1	x	32.5	0.3	5.5	86.5*
Cc1ccc(C(=O)Nc2ncc([N+](=O)[O-])s2)cc1	-2.8	9.4	49.5	-3.6	37.4*
N#C[C@H]1[C@H](c2ccccc2C2=CCCCC2)[C@H](CO)N1C(=O)CN1CCOCC1	2.2	x	x	x	x
COc1ccc(NC(=O)Nc2ccc3c(c2)CC(=O)N([C@H](C)CO)C[C@@H](C)[C@@H](CN(C)C(=O)Nc2c(C)noc2C)O3)cc1	-8.1	x	x	x	x
CO[C@@H](CN(C)C(=O)C1CC1)[C@@H](C)CN(C(=O)Nc1ccc(C(F)(F)F)cc1)[C@H](C)CO	1.6	x	x	x	x
Cc1noc(C)c1NC(=O)N(C)C[C@@H]1Oc2c(NC(=O)Nc3ccc4c(c3)OCO4)cccc2C(=O)N([C@@H](C)CO)C[C@@H]1C	0.4	x	x	x	x
O=C(C[C@@H]1C[C@H]2c3cc(NC(=O)Nc4ccccc4F)ccc3O[C@H]2[C@H](CO)O1)NCc1ccc(Oc2ccccc2)cc1	1.3	x	x	x	x
COc1ccc(S(=O)(=O)N(C)C[C@H]2Oc3cc(C4=CCCC4)ccc3S(=O)(=O)N([C@@H](C)CO)C[C@H]2C)cc1	1.1	x	x	x	x
C[C@@H]1CCCCO[C@H](CN(C)C(=O)CCC(F)(F)F)[C@@H](C)CN([C@H](C)CO)C(=O)c2cc(NC(=O)C3CCCCC3)ccc2O1	-2.3	x	x	x	x
Cc1ccc(F)c(S(=O)(=O)NC(=O)C2(C)CCN2C(=O)c2ccc(C3CCCCC3)cc2)c1 (stereo not drawn)	-3.6	x	-0.7	26.5*	6.6
CCNC(=O)C[C@@H]1CC[C@@H]2[C@H](COc3ccc(NC(=O)c4cccc(C(F)(F)F)c4)cc3C(=O)N2C)O1	-2.3	x	x	x	x
CC(c1ccncc1)C(C)c1ccncc1 (stereo not drawn)	-2.0	-9.1	-0.6	23.0*	4.5
N#C/C(=C\c1ccc(-c2ccccc2)o1)C(=O)Nn1cnnc1	x	-5.8	-0.7	-10.2	51.0*
Cc1ccc(C(=O)Nc2nc(=O)[nH]s2)cc1	0.7	-9.2	0.0	17.2*!	2.9
COC(=O)C1=C(C)NC(C)=C(C(=O)OC)C1C(=O)OC(C)C(=O)c1ccccc1 (stereo not drawn)	0.3	-14.3	-1.6	24.9*!	-1.8
